One assay concerns the target DHCR7. The assay is described as follows: pooled miR-30 sensor sort-seq; sequence = guide strand. The settings on record: shRNA.
TTGACCATGGCGAAGGTGGAGA: the sensor-assay potency score (higher = more potent) is -0.859. In the case of TACTTGTTCACAACCCCTGCAG, the sensor-assay potency score (higher = more potent) is -0.0403. Same read-out and setting: in the case of TTGGCTTTGGGAATGTTGGGTT it was 0.501; in that of TTGTAAAAGAAATTGCCTGTGA, 0.127; in that of TTGTCGAAGATGATGGTGGGCG, -0.346. Still for that read-out and setting: the value for TAGTTGTAAAAGAAATTGCCTG was -0.825; that for TTGCAGTCTCTGGCGCTGGTGG was -0.837; that for TGAATTTGCAGTCTCTGGCGCT was 0.0615. The same measure, in the same setting: the value for TTGCCTGTGAATTTGCAGTCTC was -0.449; that for TTGCTGTGGTGCCTCTGCCCAT was -1.54.

The target in a further assay is DHPS. The description is as above. As to conditions: shRNA.
Take TAGGAATGGAAGAAGATCATGT: the sensor-assay potency score (higher = more potent) turned out to be 0.621.

Consider TAGCTGACCAAAAAGTAGGGGA, for which the sensor-assay potency score (higher = more potent) amounted to 0.0141. Still for that read-out and setting: in the case of TAATACACGGACTCTGGGTTGT it was -0.152; in that of TGATGTAAACAGCGTAGTCGGC, -0.353. Same read-out and setting: in the case of TTCCAGCTTCTTCTCGATCATG it was -1.22; in that of ATTGACTTGCTGTACAGCGCGC, -0.633; in that of AAAGGTTTCAGCCACAAGCAGG, -1.41. Still for that read-out and setting: the value for TTCTGCTCCATCACCATCTGGT was 0.0359.

Take TTTCCGATCCTATTGATCCCGT: the sensor-assay potency score (higher = more potent) is -0.549. TTGACTTGCTGTACAGCGCGCC showed a sensor-assay potency score (higher = more potent) of 0.283. Same read-out and setting: in the case of TTCTTCTCGATCATGGCATTGA it was -0.43. Turning to TACGTCCACCATGTTGTGCTGC, the sensor-assay potency score (higher = more potent) was -0.635. The same measure, in the same setting: in the case of TTGGTTGCTTGGAAGCCGGTGG it was -0.209. Turning to TGTGTTGATGTAAACAGCGTAG, the sensor-assay potency score (higher = more potent) was -0.876.

With TCGAGCTGTGCTTTAGCACGGC, the sensor-assay potency score (higher = more potent) was -0.48. On the same count and under the same terms, the value for TTGTGCTGCACAAGGTAGCGAA was -0.894; that for TTGCTGTACAGCGCGCCCGAAG was -1.67; that for TCGGGCGGCAACGTCGAGCTGT was -0.875. Still for that read-out and setting: the value for TTGATGTAAACAGCGTAGTCGG was -0.879; that for TGAGGTTGGATGTATATCCCAG was -0.155. On the same count and under the same terms, the value for TAAACAGCGTAGTCGGCCCCGT was -0.782; that for TCTTCATCCTGTGACAGTGGTT was -0.839; that for TATCCCAGGAAAATGGTGCAGC was -0.649. Consider TATTGATCCCGTTCTCCCGGAG, for which the sensor-assay potency score (higher = more potent) is -0.362.

The target in a further assay is DHX35. The assay is described as above. The settings on record: shRNA.
As to TAACACAAAACAGCGCACGAGT, the sensor-assay potency score (higher = more potent) was -0.967. On the same count and under the same terms, in the case of TTGTAAACAACCGTTGTCCCAG it was -0.562; in that of TTGAAACTTGACAAGAAGCTTT, 0.0953. Consider TAGACTGAGGCAACTTGTCAAA, for which the sensor-assay potency score (higher = more potent) was -1.05. Still for that read-out and setting: in the case of TAAGGGTTGTAAACAACCGTTG it was -0.768; in that of TAAAATATGATTCCTAAGCTTG, -0.148.

The values above are taken from the OligoGym collection.
Further: reference of the scale not given here.
